Unmarked numbers belong to inactive results. For some assays here: Results with a measured potency or affinity are listed apart. Activity calls are given as the source filed them. Unless noted, no rule for the calls is given here.

The values that follow come from PubChem BioAssay.

Assay [1] in a line: antimalarial activity against Dd2 strain (AID 2302;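 active = growth inhibition above 50% at the single 2 µM test dose, taken to imply half-maximal potency below 2 µM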;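 also: 0% = DMSO untreated growth and 100% = chloroquine plus artemisinin killed control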). Conditions: P. falciparum Dd2 in RBCs, LDH growth readout, 72 h; at 2 µM; stronger effect = higher value.
Assay [2] in a line: HepG2 cytotoxicity, primary screen, cytotoxicity control for P. falciparum antimalarial project, cell-based, ATP luminescence (AID 2303;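 active = inhibition above 50%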;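 also: 0% = DMSO wells and 100% = digitonin-killed cells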). Conditions: HepG2 viability, 24-48 h, at 10 µM, stronger effect = higher value.
The target of assay [3] is L-lactate dehydrogenase (Plasmodium falciparum (isolate CDC / Honduras)) (UniProt Q27743). Briefly: PfLDH activity inhibition – cell lysate, 3D7 strain, counter-screen for P. falciparum growth inhibition project (AID 2304).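 Also: 0% = vehicle and 100% = reference inhibitor.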 The following applies: P. falciparum 3D7 crude extract, LDH APAD/NBT absorbance; at 2 µM; stronger effect = higher value. Background: The purpose of a counterscreen is to sort out artefacts and off-target activity.
Sequence of L-lactate dehydrogenase (Plasmodium falciparum (isolate CDC / Honduras)) (Q27743 whole entry, looked up): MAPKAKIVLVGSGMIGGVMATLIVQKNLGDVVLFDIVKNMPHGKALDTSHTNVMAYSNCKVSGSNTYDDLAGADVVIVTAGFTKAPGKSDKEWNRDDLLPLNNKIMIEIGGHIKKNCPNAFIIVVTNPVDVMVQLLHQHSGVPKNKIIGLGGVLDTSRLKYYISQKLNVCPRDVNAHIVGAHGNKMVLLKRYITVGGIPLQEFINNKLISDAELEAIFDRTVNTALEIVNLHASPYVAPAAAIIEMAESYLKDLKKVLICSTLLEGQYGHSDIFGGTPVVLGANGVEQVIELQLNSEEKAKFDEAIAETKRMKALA

Assay [4] is described as follows: inhibition of 3D7 malaria parasite growth – strain 3D7 (AID 2306).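 Also: 0% = DMSO wells and 100% = chloroquine plus artemisinin control wells.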 The following applies: P. falciparum 3D7 erythrocytic growth, LDH absorbance, 72 h; at 2 µM; stronger effect = higher value.
The target in assay [5] is Calcium-dependent protein kinase 1 (Plasmodium falciparum (isolate 3D7)) (UniProt P62344). In words: PfCDPK1 kinase inhibitors, biochemical, TCAMS library (AID 1159585; cut-off not given, nearly all actives have IC50 up to about 0.98 µM;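 also: inhibitors leave more ATP so luminescence rises with inhibition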). Conditions: recombinant PfCDPK1, Kinase-Glo ATP depletion luminescence. (Kinase-Glo measures the ATP left after a reaction by luminescence.)
Sequence of Calcium-dependent protein kinase 1 (Plasmodium falciparum (isolate 3D7)) (P62344 whole entry, looked up): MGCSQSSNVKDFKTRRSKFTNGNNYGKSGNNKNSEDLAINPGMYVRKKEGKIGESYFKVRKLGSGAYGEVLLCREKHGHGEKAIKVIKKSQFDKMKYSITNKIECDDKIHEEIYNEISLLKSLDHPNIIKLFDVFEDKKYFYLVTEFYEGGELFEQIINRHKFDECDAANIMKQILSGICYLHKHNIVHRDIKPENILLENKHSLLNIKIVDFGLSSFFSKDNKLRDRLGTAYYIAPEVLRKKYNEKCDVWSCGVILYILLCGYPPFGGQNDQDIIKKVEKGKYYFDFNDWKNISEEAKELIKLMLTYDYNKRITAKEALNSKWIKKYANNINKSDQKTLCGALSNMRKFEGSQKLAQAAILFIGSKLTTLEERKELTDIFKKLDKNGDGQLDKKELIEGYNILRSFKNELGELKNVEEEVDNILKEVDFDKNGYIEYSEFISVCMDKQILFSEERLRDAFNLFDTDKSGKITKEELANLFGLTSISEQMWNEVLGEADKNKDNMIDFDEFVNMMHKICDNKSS
For assay [6], the target named is Plasmodium falciparum protein kinase 6 (PK6, PF3D7_1337100) (UniProt Q8IDW1). Briefly: PfPK6 kinase inhibitors, biochemical, TCAMS library (AID 1159586). Conditions: recombinant PfPK6, Kinase-Glo ATP depletion luminescence.
Sequence of Plasmodium falciparum protein kinase 6 (PK6, PF3D7_1337100) (Q8IDW1 1-305): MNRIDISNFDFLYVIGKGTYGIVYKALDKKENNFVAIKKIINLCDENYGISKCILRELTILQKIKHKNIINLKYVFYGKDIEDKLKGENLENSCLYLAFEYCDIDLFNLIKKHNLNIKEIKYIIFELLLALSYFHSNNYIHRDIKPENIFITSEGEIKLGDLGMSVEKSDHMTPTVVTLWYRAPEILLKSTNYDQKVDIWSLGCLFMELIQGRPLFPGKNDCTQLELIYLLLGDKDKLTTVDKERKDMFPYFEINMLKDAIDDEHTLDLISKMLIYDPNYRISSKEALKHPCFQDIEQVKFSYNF
Assay [7] has as its target Protein kinase 7 (PK7), Plasmodium falciparum 3D7 (PF3D7_0213400) (UniProt Q7YTF7). Briefly: inhibition of Plasmodium PK7 catalytic activity – biochemical, TCAMS antimalarial set, Kinase-Glo luminescence (AID 1159587). Conditions: recombinant PfPK7, Kinase-Glo ATP depletion luminescence.
The target in assay [8] is Calcium-dependent protein kinase 4 (Plasmodium falciparum (isolate 3D7)) (UniProt Q8IBS5). In words: PfCDPK4 kinase inhibitors, biochemical, TCAMS library (AID 1159588; cut-off not given, nearly all actives have IC50 up to about 0.91 µM). The following applies: recombinant PfCDPK4, Kinase-Glo ATP depletion luminescence.
Sequence of Calcium-dependent protein kinase 4 (Plasmodium falciparum (isolate 3D7)) (Q8IBS5 whole entry, looked up): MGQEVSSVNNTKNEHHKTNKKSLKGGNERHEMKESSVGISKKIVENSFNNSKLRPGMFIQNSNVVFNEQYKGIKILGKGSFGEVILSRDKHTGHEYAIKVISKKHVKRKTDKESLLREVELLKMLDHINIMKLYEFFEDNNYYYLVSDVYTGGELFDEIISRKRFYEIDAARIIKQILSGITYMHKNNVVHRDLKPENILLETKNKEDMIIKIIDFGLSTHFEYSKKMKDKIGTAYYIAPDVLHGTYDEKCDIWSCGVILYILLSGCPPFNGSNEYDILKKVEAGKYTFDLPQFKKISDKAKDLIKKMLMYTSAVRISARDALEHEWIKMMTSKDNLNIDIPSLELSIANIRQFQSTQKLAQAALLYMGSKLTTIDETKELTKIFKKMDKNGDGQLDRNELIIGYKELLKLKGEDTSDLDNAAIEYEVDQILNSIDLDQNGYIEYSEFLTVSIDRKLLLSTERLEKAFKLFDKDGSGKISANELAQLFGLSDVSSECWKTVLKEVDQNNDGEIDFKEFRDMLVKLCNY

Sequence of Protein kinase 7 (PK7), Plasmodium falciparum 3D7 (PF3D7_0213400) (Q7YTF7 1-343): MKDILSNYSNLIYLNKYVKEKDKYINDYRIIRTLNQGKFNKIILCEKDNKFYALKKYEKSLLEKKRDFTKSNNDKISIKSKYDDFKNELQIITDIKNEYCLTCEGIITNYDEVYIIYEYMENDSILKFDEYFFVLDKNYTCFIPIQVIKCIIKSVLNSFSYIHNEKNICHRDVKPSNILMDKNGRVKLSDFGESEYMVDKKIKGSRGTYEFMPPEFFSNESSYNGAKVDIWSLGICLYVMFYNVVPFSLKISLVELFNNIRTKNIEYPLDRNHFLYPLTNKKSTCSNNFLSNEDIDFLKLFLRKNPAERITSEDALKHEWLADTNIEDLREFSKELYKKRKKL

Take `COc1cccc(NC(=O)Nc2cc(C)nc3ccccc23)c1`: the growth inhibition in assay [1] is 48%; in assay [4], 100% (active). Moreover, the inhibition in assay [2] was 2%; in assay [3], -1%. Besides, the outcome in assay [5], in assay [6], in assay [7] and in assay [8] was inactive.

For `CCOc1ccc(Br)cc1/C=C/C(=O)Nc1ccc(C2CCN(C)CC2)cc1`, the growth inhibition in assay [1] was 71% (active); in assay [4], 100% (active). Besides, the inhibition was 30% in assay [2] and -2% in assay [3]. The result in assay [5], in assay [6], in assay [7] and in assay [8] was inactive.

Turning to `NC(=NCc1ccc(O)cc1)Nc1nc(-c2ccc(OCCCn3ccnc3)cc2)cs1`, the results for the growth inhibition in assay [1] and in assay [4] were 89% (active) and 102% (active), respectively. Besides, the inhibition in assay [2] is 13%; in assay [3], 2%. Also, the result in assay [5], in assay [6], in assay [7] and in assay [8] was inactive.

Regarding `O=c1[nH]c(NCCCNCc2cc3c(Cl)cc(Cl)cc3[nH]2)nc2ccsc12`, the figures for the growth inhibition in assay [1] and in assay [4] were 11% and 96% (active), respectively. Also, the inhibition is 62% (active) in assay [2] and 0% in assay [3]. The outcome in assay [5], in assay [6], in assay [7] and in assay [8] was inactive.

`COc1ccc(C2CCN(CCCCNC(=O)c3ccc(NC(=O)c4ccc(Cl)cc4)cc3)CC2)cc1Cl`: the figures for the growth inhibition in assay [1] and in assay [4] were 75% (active) and 97% (active), respectively. The values for the inhibition in assay [2] and in assay [3] were 28% and 4%, respectively. Besides, the outcome in assay [5], in assay [6], in assay [7] and in assay [8] was inactive.

For the compound `Cc1nc(N2CCC(C)CC2)c2c3c(sc2n1)CCCC3`, the growth inhibition was 39% in assay [1] and 93% (active) in assay [4]. In addition, the inhibition is 13% in assay [2] and 1% in assay [3]. The result in assay [5], in assay [6], in assay [7] and in assay [8] was inactive.

For the compound `CN(C)CCNc1cc(-c2ccc3ccccc3c2)nc2ccccc12`, the growth inhibition in assay [1] is 58% (active); in assay [4], 102% (active). The inhibition in assay [2] was 24%; in assay [3], -5%. In addition, the outcome in assay [5], in assay [6], in assay [7] and in assay [8] was inactive.

For `C=CCn1c(Sc2ccc(C#N)c([N+](=O)[O-])c2)nnc1-c1cccc(Cl)c1`, the growth inhibition in assay [1] was 54% (active); in assay [4], 97% (active). The inhibition is 41% in assay [2] and -1% in assay [3]. The result in assay [5], in assay [6], in assay [7] and in assay [8] was inactive.

On to `CCOC(=O)c1cc(C(=O)NCCCCN2CCC(c3ccc4c(c3OC)CCCC4)CC2)ccc1-c1ccc(C(F)(F)F)cc1`, for which the growth inhibition is 60% (active) in assay [1] and 101% (active) in assay [4]. For the same compound, the figures for the inhibition in assay [2] and in assay [3] were 100% (active) and -3%, respectively. For the same compound, the result in assay [5], in assay [6], in assay [7] and in assay [8] was inactive.

On to `Cc1cccc2[nH]c(-c3ccc(-c4cccc(NC(=O)CCc5cnc[nH]5)c4)s3)nc12`, for which the growth inhibition in assay [1] was 70% (active); in assay [4] it was 94% (active). Also, the inhibition was 2% in assay [2] and -4% in assay [3]. In addition, the result in assay [5], in assay [6], in assay [7] and in assay [8] was inactive.

With `CC(C)CCOc1ccc(NC(=O)c2cccs2)cc1`, the growth inhibition in assay [1] and in assay [4] was 95% (active) each time. The inhibition in assay [2] is 11%; in assay [3] it was -3%. Further, the outcome in assay [5], in assay [6], in assay [7] and in assay [8] was inactive.

As for `CCc1ccc(CN2CCC(CNC(=O)c3cc(-c4cccc(C(F)(F)F)c4)cs3)C2)cc1` (configuration not stated), the figures for the growth inhibition in assay [1] and in assay [4] were 48% and 97% (active), respectively. The values for the inhibition in assay [2] and in assay [3] were 45% and 2%, respectively. Further, the result in assay [5], in assay [6], in assay [7] and in assay [8] was inactive.

For `CN(C)CCn1c(N)c(-c2nc3ccccc3s2)c2nc(C#N)c(C#N)nc21`, the growth inhibition in assay [1] is 40%; in assay [4], 94% (active). The results for the inhibition in assay [2] and in assay [3] were 4% and -7%, respectively. Further, the outcome in assay [5], in assay [6], in assay [7] and in assay [8] was inactive.

As for `COc1ccc(Nc2nccc(NCCNC(=O)c3cc4ccccc4s3)n2)cc1`, the growth inhibition is 7% in assay [1] and 98% (active) in assay [4]. For the same compound, the results for the inhibition in assay [2] and in assay [3] were 6% and -1%, respectively. The outcome in assay [5], in assay [6], in assay [7] and in assay [8] was inactive.

In the case of `O=S(=O)(NCCN1CCCC1)c1ccc(-c2ccc(CNCc3ccc(F)cc3)cc2)s1`, the values for the growth inhibition in assay [1] and in assay [4] were 44% and 101% (active), respectively. Further, the inhibition in assay [2] is 42%; in assay [3] it was 6%. In addition, the result in assay [5], in assay [6], in assay [7] and in assay [8] was inactive.

Consider `CC1CN=C(c2cccc(NC(=O)Nc3cccc(C4=NCC(C)N4)c3)c2)N1` (configuration not stated), for which the growth inhibition was 98% (active) in assay [1] and 94% (active) in assay [4]. The inhibition was 7% in assay [2] and -3% in assay [3]. For the same compound, the outcome in assay [5], in assay [6], in assay [7] and in assay [8] was inactive.

For `O=C(/C=C/c1ccc(Cl)c(Cl)c1)NCCCCCN1CCCN(C(=O)Nc2ccc(Cl)c(Cl)c2)CC1`, the values for the growth inhibition in assay [1] and in assay [4] were 2% and 100% (active), respectively. The inhibition is 55% (active) in assay [2] and 2% in assay [3]. Besides, the result in assay [5], in assay [6], in assay [7] and in assay [8] was inactive.

In the case of `CCCNC(=O)C1CCN(C(c2ccc(Cl)cc2)c2ccc(Cl)cc2)CC1`, the growth inhibition in assay [1] is 96% (active); in assay [4], 98% (active). The results for the inhibition in assay [2] and in assay [3] were 7% and 4%, respectively. Moreover, the outcome in assay [5], in assay [6], in assay [7] and in assay [8] was inactive.

As for `Nc1nc(N)c2c(CCc3ccc(Cl)c(Cl)c3)cccc2n1`, the growth inhibition in assay [1] was 83% (active); in assay [4], 101% (active). Besides, the figures for the inhibition in assay [2] and in assay [3] were 51% (active) and 6%, respectively. For the same compound, the result in assay [5], in assay [6], in assay [7] and in assay [8] was inactive.

As a reminder, the inhibition is the change of the read-out against control, counted positive when it falls.
